Experimental data reported in PubChem BioAssay AID1986 (Sanford-Burnham Center for Chemical Genomics, 2009).
The campaign covered roughly 290,000 compounds. About 890 (0.31%) were called active. No stated cut-off is given here; in the data, active means inhibition mostly above about 52% (no sharp cut-off); inactive means mostly below about 76%. For the sample, actives were picked, then their nearest neighbours and some compounds at random.

Experiment: inhibitors of HIV fusion peptide binding, primary screen, biochemical, uHTS, fluorescence dequenching (AID 1986)
Settings: cell-free peptide binding, 30 min, stronger effect = higher value
[1] = measured here: repeat confirmation average inhibition, at 18.6 µM

| SMILES | inhibition (at 20 µM) | inhibition [1] |
| --- | --- | --- |
| CN1/C(=C\C=C2/SC(=S)N(CC(=O)O)C2=O)C(C)(C)c2ccccc21 | 148% (inactive) |  |
| O=C(CSc1nnc(SCc2ccccc2)s1)N/N=C/C=C/c1ccco1 | 33.4% (inactive) |  |
| CC(/C=C1\SC(=S)N(CCCC(=O)Nc2ccc(C(=O)O)c(O)c2)C1=O)=C\c1ccccc1 | 56.9% (active) |  |
| O=C(O)c1ccc(-n2cccc2/C=N\NC(=O)c2cc3cc(Br)ccc3o2)cc1 | 50.1% (active) |  |
| CC1=C/C(=C/N(C)C)C(=O)O1 | 5.9% (inactive) |  |
| COC(=O)c1ccc(N2NC(=O)/C(=C/c3cc(OC)c(O)c(OC)c3)C2=O)cc1 | 138% (inactive) |  |
| Cc1cccc2cc(C(c3nnnn3Cc3ccc4c(c3)OCO4)N3CCCC3)c(=O)[nH]c12 (centres undefined) | -1.7% (inactive) |  |
| CCN1C(=O)/C(=C\c2ccc(-c3cccc(C(=O)OC)c3)o2)SC1=Nc1ccc(C(=O)O)cc1 | 51.6% (inactive) | 8.6% |
| CC1=NN(c2ccccc2)C(=O)/C1=C\c1c(C)[nH]n(-c2ccccc2)c1=O | -0.3% (inactive) |  |
| CCc1cccc(NC(=O)CCS(=O)(=O)c2cc3c(cc2C)NC(=O)CO3)c1 | 0.8% (inactive) |  |
| N=C1/C(=C\c2coc3ccccc3c2=O)C(=O)N=C2SC(c3ccncc3)=NN12 | 146% (inactive) |  |
| Oc1ccc(N=C/C=C/c2ccc(Br)cc2)cc1-c1nc2ccccc2s1 | 64.1% (active) |  |
| Cc1nn(-c2ccccc2)c(Cl)c1/C=N/Nc1ccc(S(=O)(=O)Nc2ccccc2C(=O)O)cc1[N+](=O)[O-] | 73% (active) |  |
| Cc1ccccc1CN1C(=O)C(C)S/C1=N/N=C/c1ccco1 (centres undefined) | 4.6% (inactive) |  |
| COc1cc(/C=C2/C(=N)N3C(=NC2=O)SN=C3S(C)(=O)=O)ccc1OC(=O)c1ccco1 | 58.3% (inactive) | 49.7% |
| Cc1cc(/C=N/NC(N)=S)c(O)c(/C=N/NC(N)=S)c1 | 88.3% (active) |  |
| CC(=O)CC(c1ccc([N+](=O)[O-])cc1)c1c(O)c2ccccc2oc1=O (centres undefined) | 3.8% (inactive) |  |
| O=C(Nc1cccc(C(=O)N2CCCCC2)c1)c1ccccc1Br | -1.4% (inactive) |  |
| O=C(O)c1cccc(Cn2c(Cl)c(/C=N/NC(=O)c3ccccc3Cl)sc2=O)c1 | 6.2% (inactive) |  |
| CCOC(=O)c1cc2c(=O)n3cccc(C)c3nc2n(C)c1=N | 59.9% (active) |  |
| CCOc1ccccc1N1CC(C(=O)Nc2ccccc2N2CCOCC2)CC1=O (centres undefined) | -1.3% (inactive) |  |
| COc1cc(N2CCCC2)c(OC)cc1/C=C(/C#N)c1cccc(Br)c1 | 51.2% (active) | 65.1% |
| CS(=O)(=O)C1=NSC2=NC(=O)/C(=C\c3ccc(OC(=O)c4ccco4)cc3)C(=N)N21 | 47.4% (inactive) |  |
| O=C(N/N=C/c1ccc(-c2ccc(Cl)c(C(=O)O)c2)o1)c1cc2c(ccc3ccccc32)o1 | 50.3% (active) |  |
| Cc1onc(-c2ccccc2Cl)c1C(=O)N1CCCc2ccccc21 | -0.5% (inactive) |  |
| Cc1ccc(C)c(S(=O)(=O)N2CCN(C(=O)c3ccc(N4CCCC4)c([N+](=O)[O-])c3)CC2)c1 | 0.3% (inactive) |  |

| SMILES | inhibition (at 20 µM) | inhibition [1] |
| --- | --- | --- |
| Cc1cccc(NS(=O)(=O)c2ccc3c(c2)oc(=O)n3C)c1C | 2.3% (inactive) |  |
| Oc1ccccc1N=Cc1c(O)ccc2ccccc12 | 67.4% (active) |  |
| O=C(COC(=O)c1ccc(S(=O)(=O)N2CCOCC2)cc1)NC1CCCC1 | 0.3% (inactive) |  |
| CN1CCN(c2ccc(NC(=O)COc3ccccc3[N+](=O)[O-])cc2)CC1 | -1.4% (inactive) |  |
| Cn1c(CCN2CCCCC2)nc2cc(NC(=O)NC3CCCCC3)ccc21 | 53.5% (inactive) | 1.9% |
| CCN1C(=O)/C(=C/N2CCc3ccccc3C2)SC1=S | 0.4% (inactive) |  |
| Cc1cc2ncc(C(N)=O)cn2n1 | -1.8% (inactive) |  |
| Cc1onc(-c2c(Cl)cccc2Cl)c1C(=O)Nc1nccs1 | -1% (inactive) |  |
| O=C(O)CN1C(=O)/C(=C\c2ccccc2OCc2ccc(Cl)cc2)SC1=S | 45.9% (inactive) |  |
| Cc1cc(NC(=O)CCCC(=O)N(CC(=O)NC2CCCCC2)c2ccccc2)no1 | -0.7% (inactive) |  |
| CC12C=CC(=O)C=C1CCC1C3CCC(O)(C(=O)CO)C3(C)CC3OC312 (centres undefined) | -0.7% (inactive) |  |
| N=C1/C(=C\c2ccc(SCc3ccco3)o2)C(=O)N=C2SC=NN12 | 100% (inactive) | 7.1% |
| Cc1c(Cc2ccccc2)sc(NC(=O)/C=C/c2cccc3ccccc23)c1C(N)=O | 3.6% (inactive) |  |
| COc1ccccc1C(C)NC(=O)CCOc1cccc(C)c1 (centres undefined) | -1.1% (inactive) |  |
| O=C(O)c1c2c(nc3ccccc13)/C(=C/c1ccc(O)cc1)CC2 | 77.1% (active) |  |
| c1ccc(-c2csc(-c3ccncc3)n2)cc1 | 0.1% (inactive) |  |
| CCOc1ccc(N2C(=O)C3Sc4[nH]c(=O)sc4C(c4ccc(OC)c(OC)c4)C3C2=O)cc1 (centres undefined) | 15.2% (inactive) |  |
| S=c1[nH]nc(-c2ccccc2)n1/N=C/C=C/c1ccco1 | 51.2% (inactive) | -0.2% |
| COc1ccc(-c2cc(C(F)(F)F)c(C#N)c(SCC(=O)O)n2)cc1 | 2.9% (inactive) |  |
| Cc1cc(C)cc(NC(=O)c2cccn2-c2ncc(C(F)(F)F)cc2Cl)c1 | 2.6% (inactive) |  |
| O=C1/C(=C/c2ccc(N3CCOCC3)o2)SC(=Nc2ccccc2)N1CCc1c[nH]c2ccccc12 | 37.2% (inactive) |  |
| O=C(O)CCCCCN1C(=O)/C(=C\c2ccncc2)SC1=S | 6.4% (inactive) |  |
| CCOc1ccc(/C=C/C2=Cc3c(sc(NC(=O)CSc4n[nH]c(N)n4)c3C#N)C(C)(C)C2)cc1 | 62.3% (active) |  |
| CCOC(=O)C(C)c1nc2ccccc2[nH]c1=O (centres undefined) | -0.4% (inactive) |  |
| O=C(N=c1ccn(-c2nc3ccccc3nc2NS(=O)(=O)c2ccc(Cl)cc2)cc1)c1ccccc1Cl | 102% (active) |  |
| N#C/C(=C/c1ccc(OCc2ccc(C(=O)O)cc2)c(Br)c1)c1cccc(F)c1 | 87.9% (active) |  |

| SMILES | inhibition (at 20 µM) | inhibition [1] |
| --- | --- | --- |
| COc1cccc(/C=C2\Oc3cc(OCC(=O)N4Cc5ccccc5C[C@H]4C(=O)O)ccc3C2=O)c1 | 64.4% (inactive) | 40.9% |
| COc1ccc(/C=c2\sc3nc(-c4ccccc4)c(-c4ccccc4)n3c2=O)cc1OC | -0.1% (inactive) |  |
| Cc1ccc(CN(C(=O)Cn2nnc3ccccc32)C(C(=O)NCc2ccco2)c2ccc(C)o2)cc1 (centres undefined) | 0.4% (inactive) |  |
| O=C(O)CCCN1C(=O)/C(=C\C(Cl)=C\c2ccccc2)SC1=S | 40.3% (inactive) |  |
| CCCCC(=O)Nc1nn(C)c2nc3c(C)cccc3cc12 | 0.6% (inactive) |  |
| CCCC1C2CN(C(C)C)CC=C2C(C#N)=C(N)C1(C#N)C#N (centres undefined) | -3.6% (inactive) |  |
| CCOc1cc(/C=N\Nc2ccc([N+](=O)[O-])cc2)ccc1OCC(=O)Nc1ccc(C)c(C)c1 | 88.4% (active) | 94.3% |
| COCc1cc(C)n(CC(=O)Nc2c(C)cccc2C)c(=O)c1C#N | 0.1% (inactive) |  |
| CCOC(=O)CNC(=O)Cn1cnc2c(nnn2-c2ccccc2)c1=O | -0.8% (inactive) |  |
| CC(C)CNS(=O)(=O)c1cc(C(=O)N2CCOCC2)c(Cl)cc1Cl | 1.1% (inactive) |  |
| CCCCN(C)CCNC(=O)CN1C(=O)CSc2ccc(S(=O)(=O)N3CCOCC3)cc21 | 1% (inactive) |  |
| CC1=CC2=NC(=O)/C(=C\c3cc(C)n(-c4ccccc4F)c3C)C(=N)N2O1 | 3.2% (inactive) |  |
| CCOc1ccc(Br)cc1S(=O)(=O)NCCN(C)C | 2% (inactive) |  |
| Cc1cc(C)c2nc(-c3cccnc3)cc(C(=O)Nc3ccc(S(=O)(=O)Nc4onc(C)c4C)cc3)c2c1 | 57% (active) |  |
| COc1ccc([C@@H]2[C@H]3CN(C(C)=O)CC=C3C(C#N)=C(N)C2(C#N)C#N)c2ccccc12 | -3.1% (inactive) |  |
| COc1cccc(-c2c(C(=O)N/N=C(\C)COc3ccccc3)nnn2-c2nonc2N)c1 | -1.6% (inactive) |  |
| Cc1ccc(/C=C2\SC(N3CCCCC3)=NC2=O)cc1 | -1.2% (inactive) |  |
| O=C(O)c1ccc2c3c(cccc13)C(=O)N(c1ccccc1)C2=O | 24.2% (inactive) |  |
| Cc1cccc(NC(=O)CN2C(=O)CCS(=O)(=O)c3ccccc32)c1C | 0% (inactive) |  |
| COCC1CCN(C(=O)c2cc(COc3ccc(C)c(C)c3)on2)C1 (centres undefined) | 0.9% (inactive) |  |
| CC(=O)c1cccc(NC(=O)CSc2ccc(-c3ccc4c(c3)OCO4)nn2)c1 | 0.3% (inactive) |  |
| CCOC(=O)/C(C#N)=N/Nc1ccc(S(=O)(=O)N2CCc3ccccc32)cc1 | 5.4% (inactive) |  |
| N#C/C(=C/c1ccc(N2CCCCCC2)o1)c1cccc(F)c1 | 3.6% (inactive) |  |
| COc1ccc(S(=O)(=O)/N=C2/NC(=O)/C(=C\c3cc(OC)c(OC)cc3[N+](=O)[O-])S2)cc1 | 27.4% (inactive) |  |
| CCOc1ccc(NC(=O)CSc2ncn[nH]2)c([N+](=O)[O-])c1 | 0.8% (inactive) |  |
| Nc1c(C(=O)Nc2ccccc2)sc2nc3c(c(-c4ccco4)c12)CCC3 | -1.5% (inactive) |  |

| SMILES | inhibition (at 20 µM) | inhibition [1] |
| --- | --- | --- |
| O=C(OCc1c(Cl)cccc1Cl)c1cccnc1 | -1.3% (inactive) |  |
| COc1ccc(CNc2cc(C)nc3ccc(OC)cc23)cc1 | -0.2% (inactive) |  |
| O=C(O)c1ccccc1Nc1ccccc1C(=O)O | 4% (inactive) |  |
| Cc1oc(-c2cc(F)ccc2F)nc1CN1CCN(C)C(=O)[C@@H]1C | 1.3% (inactive) |  |
| COc1ccc(C2NC(=O)c3ccccc3O2)cc1 (centres undefined) | -1.3% (inactive) |  |
| O=C(NN1C(=O)/C(=C/C=C/c2ccco2)SC1=S)c1ccccc1O | 65.1% (inactive) | 46.4% |
| O=C(CN1CCN(c2ccc(F)cc2)CC1)Nc1ccc(S(=O)(=O)N2CCOCC2)cc1 | 0.3% (inactive) |  |
| O=C(Nc1cccc(S(=O)(=O)N2CCCCC2)c1)c1ccccc1NS(=O)(=O)c1ccc(F)cc1 | 58% (inactive) | 26% |
| O=C(Nc1ccc2nc(-c3ccco3)c(-c3ccco3)nc2c1)N1CCCCCC1 | 55.6% (inactive) | 19.7% |
| COc1cccc2c(=O)c(C(=O)O)c[nH]c12 | 2% (inactive) |  |
| CCOC(=O)C1CCN(C(=O)COc2ccc(S(=O)(=O)NC(C)C)cc2Cl)CC1 | -0.9% (inactive) |  |
| O=C(/C=C/c1ccc([N+](=O)[O-])cc1)Nc1cccc(C(=O)Nc2ccccc2C(=O)O)c1 | 54.1% (active) |  |
| Nc1c(C(=O)N/N=C/c2ccc(F)cc2)oc2nc(-c3ccccc3)cc(-c3ccco3)c12 | 44.8% (inactive) |  |
| S=c1[nH]nc(-c2ccco2)n1/N=C/C=C/c1ccco1 | 65.9% (active) |  |
| COc1cc2c(cc1NC(=O)CSc1nnc(Cc3cccs3)n1C)oc1ccccc12 | -3.3% (inactive) |  |
| O=S(=O)(c1ccccc1)N1CCN(c2nnc(-c3ccccc3)c3ccccc23)CC1 | 0% (inactive) |  |
| CCN(CC)c1ccc2c(C)c(Cl)c(=O)oc2c1 | 4.7% (inactive) |  |
| Cc1ccc(C(=O)NC(C(=O)Nc2cccc(S(N)(=O)=O)c2)C(C)C)cc1 (centres undefined) | -1.6% (inactive) |  |
| COc1ccccc1CC(NC(C)=O)C(=O)NC1CCN(C(=O)Nc2cccc(F)c2)CC1 (centres undefined) | -1.2% (inactive) |  |
| CCCCOC(=O)c1ccc(N=Nc2c(C)c(C#N)c(O)[nH]c2=O)cc1 | 77.6% (active) | 93.8% |
| COc1ccccc1N1C(=O)C2C(C(=O)c3ccccc3)=NN(c3ccc(Br)cc3)C2C1=O (centres undefined) | 54.9% (active) | 55% |
| O=c1cc(O)c2sc(Nc3ccc(F)cc3)nc2[nH]1 | 23.5% (inactive) |  |
| N#C/C(=C/c1ccc(-c2ccc(S(N)(=O)=O)cc2)o1)c1nc2ccccc2s1 | 149% (inactive) |  |
